This is an account of results in the supplement of paper PMC3545927.

This is one part of the list. The hit rate among all sequences tested is not known here.

For this assay, the target named is furin, P09958. Briefly: furin cleavage Z-score vs untreated control; higher = more cleavage, active = 3.5 or more, inactive = 1 or less, 8 variable residues between constant flanks. The gist of the method: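 Abundance of DNA freed from bead-bound 8-mer peptide–cDNA fusions by purified furin was measured as sequencing read counts after PCR adapter tagging. Cutting ran 7.5, 15 or 30 min in 0.01 ml of 50 mM HEPES pH 7.5 with CaCl2 and NaCl at 1:10 enzyme:substrate. The cleavage Z-score expresses these log counts against furin-free reactions after lowess adjustment and median absolute deviation scaling.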
Sequence of furin, P09958 (P09958 whole entry, the tested form may be a part): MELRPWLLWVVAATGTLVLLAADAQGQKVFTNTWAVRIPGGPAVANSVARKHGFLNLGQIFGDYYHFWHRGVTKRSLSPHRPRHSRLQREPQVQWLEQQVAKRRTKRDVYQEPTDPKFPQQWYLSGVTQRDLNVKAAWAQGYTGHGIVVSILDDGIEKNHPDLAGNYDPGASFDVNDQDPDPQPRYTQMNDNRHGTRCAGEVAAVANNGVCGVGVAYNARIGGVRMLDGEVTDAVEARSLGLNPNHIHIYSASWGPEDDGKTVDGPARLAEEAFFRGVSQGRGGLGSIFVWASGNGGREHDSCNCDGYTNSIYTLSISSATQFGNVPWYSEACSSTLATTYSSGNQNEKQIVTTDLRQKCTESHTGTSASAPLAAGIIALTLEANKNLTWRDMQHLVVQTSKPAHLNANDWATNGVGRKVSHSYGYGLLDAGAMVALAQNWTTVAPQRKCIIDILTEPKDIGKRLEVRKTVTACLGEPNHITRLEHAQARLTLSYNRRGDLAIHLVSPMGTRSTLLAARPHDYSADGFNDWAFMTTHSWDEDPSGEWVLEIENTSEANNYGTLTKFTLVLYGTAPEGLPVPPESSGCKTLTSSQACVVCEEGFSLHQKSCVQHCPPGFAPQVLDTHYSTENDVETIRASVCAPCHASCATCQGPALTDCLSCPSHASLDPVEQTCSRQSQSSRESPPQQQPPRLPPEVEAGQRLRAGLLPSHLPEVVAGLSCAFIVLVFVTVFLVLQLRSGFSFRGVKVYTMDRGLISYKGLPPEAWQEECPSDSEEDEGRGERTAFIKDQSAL

B1: HC1218 (peptide)
chain: CAQVPSPEFFAGNASASA
On to B1, for which the “furin cleavage Z-score” value reads like this: (7.5 min) -1.13 (inactive); (15 min) -0.661 (inactive); (30 min) 0.459 (inactive).

B2: HC838 (peptide)
chain: CAVTVPHPNIAGNASASA
For B2, the “furin cleavage Z-score” value (7.5 min) was 0.905 (inactive), the “furin cleavage Z-score” value (15 min) came to 1.12 and the “furin cleavage Z-score” value (30 min) was determined as 1.65.

B3: HC361 (peptide)
chain: CASLLAPGAKAGNASASA
As for B3, the “furin cleavage Z-score” value by setting is: (7.5 min) -0.751 (inactive); (15 min) -1.11 (inactive); (30 min) -0.788 (inactive).

B4: FS-1669 (peptide)
chain: CADKRRSVRIAGNASASA
Regarding B4, the “furin cleavage Z-score” value by setting is: (7.5 min) 0.236 (inactive); (15 min) -0.291 (inactive); (30 min) 0.74 (inactive).

B5: FS-1814 (peptide)
chain: CAVERRSVNKAGNASASA
B5: the “furin cleavage Z-score” value runs as follows: (7.5 min) -1.15 (inactive); (15 min) -0.638 (inactive); (30 min) -0.108 (inactive).

B6: FS-2881 (peptide)
chain: CARAERKTEIAGNASASA
In the case of B6, the “furin cleavage Z-score” value (7.5 min) is -0.287 (inactive), the “furin cleavage Z-score” value (15 min) was 1.15 and the “furin cleavage Z-score” value (30 min) is -0.302 (inactive).

B7: FU7 (peptide)
chain: CARKPRCGNPAGNASASA
On to B7, for which the “furin cleavage Z-score” value reads like this: (7.5 min) 0.143 (inactive); (15 min) 2; (30 min) 0.939 (inactive).

B8: FS-2614 (peptide)
chain: CARTQRSTEIAGNASASA
Turning to B8, the “furin cleavage Z-score” value was 1.54 (7.5 min), 2.65 (15 min) and 3.99 (active) (30 min).

B9: FS-833 (peptide)
chain: CANKRRSVRFAGNASASA
For B9, the “furin cleavage Z-score” value is, setting by setting: (7.5 min) 5.74 (active); (15 min) 7.19 (active); (30 min) 8.22 (active).

B10: FS-2126 (peptide)
chain: CAMKRRSVTMAGNASASA
As for B10, the “furin cleavage Z-score” value runs as follows: (7.5 min) 1.48; (15 min) 0.933 (inactive); (30 min) 2.48.

B11: FS-2702 (peptide)
chain: CARKRRSVNPAGNASASA
In the case of B11, the “furin cleavage Z-score” value (7.5 min) is 11.8 (active), the “furin cleavage Z-score” value (15 min) is 12.1 (active) and the “furin cleavage Z-score” value (30 min) was 9.6 (active).

B12: HC2364 (peptide)
chain: CAEVPCHIPSAGNASASA
Turning to B12, the “furin cleavage Z-score” value runs as follows: (7.5 min) 0.695 (inactive); (15 min) 0.0124 (inactive); (30 min) 0.569 (inactive).

B13: FS-733 (peptide)
chain: CAVFERVSRSAGNASASA
For B13, the “furin cleavage Z-score” value is 5.52 (active) (7.5 min), 7.31 (active) (15 min) and 6.35 (active) (30 min).

B14: HC364 (peptide)
chain: CAAKQNVQLIAGNASASA
As to B14, the “furin cleavage Z-score” value was 1.11 (7.5 min), 2.16 (15 min) and -0.868 (inactive) (30 min).

B15: HC834 (peptide)
chain: CAATATPPGSAGNASASA
In the case of B15, the “furin cleavage Z-score” value by setting is: (7.5 min) -1.04 (inactive); (15 min) -0.000581 (inactive); (30 min) -0.987 (inactive).

B16: FS-1301 (peptide)
chain: CAAKQRPPRSAGNASASA
For B16, the “furin cleavage Z-score” value was 8.85 (active) (7.5 min), 8.91 (active) (15 min) and 7.56 (active) (30 min).

B17: FS-1507 (peptide)
chain: CAADHRFYRYAGNASASA
On to B17, for which the “furin cleavage Z-score” value reads like this: (7.5 min) -0.685 (inactive); (15 min) -0.762 (inactive); (30 min) 0.166 (inactive).

B18: FS-1300 (peptide)
chain: CAAKQRERRYAGNASASA
With B18, the “furin cleavage Z-score” value (7.5 min) was 9.27 (active), the “furin cleavage Z-score” value (15 min) was 10.1 (active) and the “furin cleavage Z-score” value (30 min) was 7.92 (active).

B19: FS-1114 (peptide)
chain: CADGGRPPRSAGNASASA
For the sequence B19, the “furin cleavage Z-score” value is 2.6 (7.5 min), 2.51 (15 min) and 3.55 (active) (30 min).

B20: FS-1055 (peptide)
chain: CAQGGRPPRPAGNASASA
With B20, the “furin cleavage Z-score” value is -0.328 (inactive) (7.5 min), -0.378 (inactive) (15 min) and 0.24 (inactive) (30 min).

B21: HC23 (peptide)
chain: CAMEECVQHLAGNASASA
For the sequence B21, the “furin cleavage Z-score” value by setting is: (7.5 min) 0.873 (inactive); (15 min) 1.67; (30 min) 1.34.

B22: HC460 (peptide)
chain: CASGPWITPRAGNASASA
On to B22, for which the “furin cleavage Z-score” value runs as follows: (7.5 min) -0.377 (inactive); (15 min) 1.52; (30 min) -0.355 (inactive).

B23: FS-223 (peptide)
chain: CADGGRVSRSAGNASASA
B23: the “furin cleavage Z-score” value (7.5 min) was determined as 3.4, the “furin cleavage Z-score” value (15 min) was 4.59 (active) and the “furin cleavage Z-score” value (30 min) is 5.66 (active).

B24: FS-1216 (peptide)
chain: CAITNRPPRSAGNASASA
Consider B24, for which the “furin cleavage Z-score” value is 2.7 (7.5 min), 5.07 (active) (15 min) and 2.23 (30 min).

B25: FS-1217 (peptide)
chain: CAITSRIIRSAGNASASA
Regarding B25, the “furin cleavage Z-score” value is 9.87 (active) (7.5 min), 8.44 (active) (15 min) and 6.88 (active) (30 min).

B26: HC1897 (peptide)
chain: CATTPCSSSWAGNASASA
As to B26, the “furin cleavage Z-score” value (7.5 min) is -0.808 (inactive), the “furin cleavage Z-score” value (15 min) came to 1.71 and the “furin cleavage Z-score” value (30 min) was -0.0324 (inactive).

B27: HC1963 (peptide)
chain: CAEATTPCSGAGNASASA
Consider B27, for which the “furin cleavage Z-score” value is, setting by setting: (7.5 min) -1.21 (inactive); (15 min) -0.00595 (inactive); (30 min) 0.567 (inactive).
